Laboratory results from PubChem BioAssay AID1159580 (chemical genetic matrix, 2015).
Several values for one entry are separate records, joined by “and”; a condition that tells them apart may be missing. Identical values can stand only once. In all, about 5,500 compounds went through this assay and about 2,000 (36%) were called active. About 18% were inconclusive and are not listed. No stated cut-off is given here; in the data, active means normalized growth mostly below about 0.91 (no sharp cut-off); inconclusive means no clear call, values can overlap the other calls; inactive means mostly above about 0.92. Some of the results follow.

Assay: chemical genetic growth profiling, strain panel (AID 1159580);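 further: tested at 20 µM; growth read once vehicle control cultures reached saturation at 30 °C; 1 = growth at the plate median or of vehicle wells; lower values mean less growth of the strain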
Conditions: S. cerevisiae deletion strains, growth OD

Measured: normalized growth

NCC(O)CC(=O)O (centres undefined)
inactive: locus YAL021C, strain ccr4, hits give low values 1.01 | locus YAL026C, strain drs2, hits give low values 0.967 | locus YAL030W, strain snc1, hits give low values 0.98 | locus YBL061C, strain skt5, hits give low values 0.986 | locus YBR009C, strain hhf1, hits give low values 0.962 | locus YBR021W, strain FUR4, hits give low values 0.999 | locus YBR023C, strain chs3, hits give low values 0.994 | locus YBR171W, strain sec66, hits give low values 0.989 | locus YBR229C, strain ROT2, hits give low values 1.01 | locus YBR231C, strain swc5, hits give low values 0.995 | locus YBR279W, strain paf1, hits give low values 0.991 | locus YCL011C, strain gbp2, hits give low values 0.966 | locus YCL016C, strain dcc1, hits give low values 0.994 | locus YCL029C, strain bik1, hits give low values 0.992 | locus YCL061C, strain MRC1, hits give low values 0.995 | locus YCL069W, strain vba3, hits give low values 0.984 | locus YCR088W, strain abp1, hits give low values 0.977 | locus YDL005C, strain med2, hits give low values 0.969 | locus YDL035C, strain GPR1, hits give low values 1.01 | locus YDL040C, strain nat1, hits give low values 0.991 | locus YDL074C, strain BRE1, hits give low values 1.01 | locus YDL101C, strain DUN1, hits give low values 1.01 | locus YDL134C, strain PPH21, hits give low values 1.01 | locus YDL185W, strain tfp1, hits give low values 0.994 | locus YDL192W, strain arf1, hits give low values 0.997 | locus YDR001C, strain nth1, hits give low values 0.977 | locus YDR069C, strain doa4, hits give low values 1.04 | locus YDR101C, strain arx1, hits give low values 1.02 | locus YDR137W, strain rgp1, hits give low values 0.988 | locus YDR159W, strain sac3, hits give low values 0.968 | locus YDR162C, strain NBP2, hits give low values 1.02 | locus YDR195W, strain ref2 0.951 | locus YDR297W, strain sur2, hits give low values 0.986 | locus YDR318W, strain mcm21, hits give low values 1.01 | locus YDR334W, strain swr1, hits give low values 0.975 | locus YDR335W, strain msn5, hits give low values 0.988 | locus YDR388W, hits give low values 0.999 | locus YDR392W, strain spt3, hits give low values 0.892 | locus YDR502C, strain sam2, hits give low values 0.991 | locus YEL003W, strain gim4, hits give low values 0.964 | locus YEL037C, strain rad23, hits give low values 0.977 | locus YEL061C, strain CIN8 (second series), hits give low values 0.966 | locus YEL061C, strain CIN8, hits give low values 1.01 | locus YER015W, strain faa2, hits give low values 0.986 | locus YER016W, strain bim1, hits give low values 0.983 | locus YER110C, hits give low values 1 | locus YER111C, strain swi4, hits give low values 0.974 | locus YER155C, strain BEM2 (second series), hits give low values 0.997 | locus YER155C, strain BEM2, hits give low values 1.01 | locus YER167W, strain BCK2, hits give low values 1.01 | locus YFR010W, strain ubp6, hits give low values 0.973 | locus YGL078C, strain dbp3, hits give low values 0.994 | locus YGL086W, strain mad1, hits give low values 1 | locus YGL167C, strain pmr1, hits give low values 0.957 | locus YGL173C, strain kem1, hits give low values 0.984 | locus YGL227W, strain vid30, hits give low values 0.955 | locus YGL240W, strain doc1, hits give low values 0.989 | locus YGL248W, strain PDE1, hits give low values 1.01 | locus YGL253W, strain hxk2, hits give low values 0.989 | locus YGR078C, strain PAC10, hits give low values 1.01 | locus YGR135W, strain pre9, hits give low values 1 | locus YGR252W, strain gcn5, hits give low values 0.982 | locus YHR013C, strain ard1, hits give low values 0.964 | locus YHR027C, strain rpn1, hits give low values 0.997 | locus YHR030C, strain SLT2, hits give low values 1.01 | locus YHR079C, strain IRE1 (second series), hits give low values 1 | locus YHR079C, strain IRE1, hits give low values 1.03 | locus YHR094C, strain hxt1, hits give low values 0.988 | locus YHR129C, strain ARP1, hits give low values 1.01 | locus YHR142W, strain chs7, hits give low values 1.02 | locus YHR200W, strain rpn10, hits give low values 0.999 | locus YIL066C, strain RNR3, hits give low values 1.02 | locus YIL073C, strain SPO22, hits give low values 1.03 | locus YIL125W, strain kgd1, hits give low values 1.01 | locus YIR030C, strain dcg1, hits give low values 1 | locus YJL092W, strain hpr5, hits give low values 0.99 | locus YJL095W, strain BCK1 (second series), hits give low values 1.01 | locus YJL095W, strain BCK1, hits give low values 1.01 and 1.02 | locus YJL115W, strain asf1, hits give low values 0.981 | locus YJL129C, strain trk1, hits give low values 0.991 | locus YJL134W, strain LCB3, hits give low values 1.01 | locus YJL154C, strain vps35, hits give low values 0.981 | locus YJL164C, strain tpk1, hits give low values 1.06 | locus YJL166W, strain qcr8, hits give low values 1.02 | locus YJL168C, strain set2, hits give low values 0.997 | locus YJL187C, strain SWE1 (second series), hits give low values 1.02 | locus YJL187C, strain SWE1, hits give low values 0.994 | locus YJR043C, strain POL32, hits give low values 1.02 | locus YJR066W, strain TOR1, hits give low values 0.924
